Here are results for 28 molecules from PubChem BioAssay (EPA / NIEHS).

SMILES strings stand for the structures. Results filed as inconclusive are left out. Calls of active or inactive are those of the source. How the source made its calls: active means hit-call score of the fitted dose curve at least 0.9, where 1 is the maximum; inconclusive means response in the unintended direction; inactive means score below 0.9.

In the assay the target is human Retinoic Acid Receptor beta (RARb), RARB (gene 5915) (UniProt P10826). In words: ATG_RARb_TRANS: Attagene TRANS-FACTORIAL HepG2 Assay for human Retinoic Acid Receptor beta (AID 2283004). Here is the method: ATG_TRANS is a cell-based, multiplexed-readout assay that uses HepG2, a human liver cell line, with measurements taken at 24 hours after chemical dosing in a 24-well plate.ATG_RARb_TRANS is one of 30 assay component(s) measured or calculated from the ATG_TRANS assay. It is designed to make measurements of mRNA induction, a form of inducible reporter, as detected with fluorescence intensity signals by Reverse transcription polymerase chain reaction (RT-PCR) and Capillary electrophoresis technology.Data from the assay component ATG_RARb_TRANS was analyzed into 1 assay endpoint. This assay endpoint, ATG_RARb_TRANS, was analyzed in the positive analysis fitting direction relative to DMSO as the negative control and baseline of activity. Using a type of inducible reporter, measures of mRNA for gain-of-signal activity can be used to understand the reporter gene at the transcription factor-level as they relate to the gene RARB. Furthermore, this assay endpoint can be referred to as a primary readout, because this assay has produced multiple assay endpoints where this one serves a reporter gene function. To generalize the intended target to other relatable targets, this assay endpoint is annotated to the nuclear receptor intended target family, where the subfamily is non-steroidal.
human Retinoic Acid Receptor beta (RARb), RARB (gene 5915), sequence (P10826 whole entry, looked up): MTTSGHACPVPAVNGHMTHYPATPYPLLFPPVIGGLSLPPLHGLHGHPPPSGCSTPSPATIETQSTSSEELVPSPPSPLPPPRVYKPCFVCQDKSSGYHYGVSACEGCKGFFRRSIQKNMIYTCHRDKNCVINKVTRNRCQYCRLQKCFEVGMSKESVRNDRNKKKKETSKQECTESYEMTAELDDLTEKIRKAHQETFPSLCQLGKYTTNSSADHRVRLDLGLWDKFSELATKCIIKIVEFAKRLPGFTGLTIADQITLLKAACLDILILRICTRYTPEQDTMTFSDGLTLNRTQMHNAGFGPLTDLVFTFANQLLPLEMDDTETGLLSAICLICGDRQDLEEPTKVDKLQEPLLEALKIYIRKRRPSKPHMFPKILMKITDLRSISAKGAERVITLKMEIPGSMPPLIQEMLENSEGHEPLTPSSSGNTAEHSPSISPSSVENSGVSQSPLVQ
Human liver HepG2 cells are transiently transfected with multiple reporter transcription units (MRTUs) in 6-well plates using FuGene 6 reagent (Roche; 3 ml FuGene/1 mg DNA). The MRTU constructs are regulated by a cis-regulating element (promoter). […] A major difference between the CIS and TRANS system is that in CIS activities of endogenous TFs are measured, whereas the TRANS assay evaluates changes in activities of exogenous, chimeric NR-Gal4 proteins. […] At the end of 24 hour incubation, total RNA was isolated using TriZol reagent (Invitrogen). The isolated RNA is then reverse-transcribed using oligo(dT) primer and Mo-MLV reverse transcriptase (Invitrogen) with DNAse I (Ambion) treatment for 30 min. The one-tenth of the produced cDNA was amplified by PCR using Taq DNA polymerase (Invitrogen) and two reporter sequence-specific primers. The PCR products were fluorescently labeled by primer extension with 6-arboxyfluorescein (6-FAM) 5'-labeled reporter sequence-specific primer (2 min at 95 C, 20 s at 68 C and 10 min at 72 C) and these products were digested with 5U of HpaI (New England Biolabs) for 2h at 37 C. The fragments were purified using Qiaquick PCR columns (Qiagen), analyzed on an ABI 3130xL genetic analyzer (Applied Biosystems) with peak positions identified by using a set of X-rhodamine (ROX)-labeled MapMarker1000 molecular weight standards (BioVentures). The raw capillary electrophoresis data was processed using Attagraph software (Attagene).
On to `CO[C@H]1/C=C/O[C@@]2(C)Oc3c(C)c(O)c4c(O)c(c(/C=N/N5CCN(C)CC5)c(O)c4c3C2=O)NC(=O)/C(C)=C\C=C\[C@H](C)[C@H](O)[C@@H](C)[C@@H](O)[C@@H](C)[C@H](OC(C)=O)[C@@H]1C`, for which the molecule was called inactive. On to `CC(C)(C)c1cc(/C=C2\SC(N)=NC2=O)cc(C(C)(C)C)c1O`, for which the outcome was inactive. The result for `CN(C)c1ccc(C(=C2C=CC(=[N+](C)C)C=C2)c2ccc(N(C)C)cc2)cc1` reads “inactive”. In the case of `O=C(Nc1ccc(Cl)cc1)Nc1ccc(Cl)c(Cl)c1`, the molecule was called inactive. In the case of `OCCO`, the molecule was classed as inactive. For `CCCCCCCCN(C)CCCCCCCC`, the result was inactive.

Turning to `CCCCCCCCOC(=O)c1cc(O)c(O)c(O)c1`, the molecule was classed as inactive. With `CC[C@@H]1C[C@H](N(Cc2cc(C(F)(F)F)cc(C(F)(F)F)c2)C(C)=O)c2cc(C(F)(F)F)ccc2N1C(=O)OC(C)C`, the molecule was classed as inactive.

As to `C[C@]12CC[C@@H]3c4ccc(O)cc4CC[C@H]3[C@@H]1CC[C@H]2O`, the molecule was classed as inactive.

With `c1ccc2ccccc2c1`, the molecule was classed as inactive. In the case of `O=C1CCC(C2CCCCC2)CC1`, the call was inactive. The result for `CC(C)(O)c1ccc(CNC(=O)c2cccnc2Oc2ccc3nonc3c2)cc1` reads “inactive”.

Take `Cc1ccc(C(C)C)cc1`: the result was inactive. Take `CC(C)(c1cc(Br)c(O)c(Br)c1)c1cc(Br)c(O)c(Br)c1`: the call was inactive. Take `CCCCCCCCCCCCO`: the result was inactive. With `O=C(O)c1ccccc1-n1cc(C(=O)O)c(=O)c2cc(Nc3c(F)cc(F)cc3Cl)c(Cl)cc21` the entry was “inactive”; with `Cc1cc2c(cc1C(F)(F)F)N(C(=O)Nc1ccc(Oc3cccnc3C)nc1)CC2`, “inactive”; with `CCCC(=O)OCCC(C)C`, “inactive”. With `O=C(OCCCCCCOC(=O)c1ccccc1)c1ccccc1` the entry was “inactive”. In the case of `CC1=CC(=O)/C(=C(/C)O)C(=O)O1`, the result was inactive.

Turning to `O=C(O)Cc1cc(I)c(Oc2ccc(O)c(I)c2)c(I)c1`, the result was inactive. The result for `CC[C@H](NC(=O)c1cc(F)ccc1NS(=O)(=O)c1cccc2cccnc12)c1ccccc1` reads “inactive”; that for `Clc1cc(Cl)c2c(c1)N=C1CCCCCN1C2`, “inactive”; that for `Cc1oc2c(NC(=O)c3c(Cl)cccc3Cl)cccc2c1C(C)(C)O`, “inactive”. Consider `CCCCCCCCOc1ccc(C(=O)c2ccccc2)c(O)c1`, for which the molecule was classed as inactive. For `CC/C(=C(/CC)c1ccc(O)cc1)c1ccc(O)cc1`, the molecule was called inactive. With `CC(O)CC(C)(C)O` (stereo not drawn), the call was inactive. As to `CCCCCCCC[Si](OCC)(OCC)OCC`, the molecule was called inactive.
